# Tests used:
# Assay in all cases: DAPPL (digital affinity profiling via proximity ligation, sequencing); 10 mM Tris-HCl pH 7.5, 50 mM NaCl, 1 mM DTT, 4% glycerol, room temperature, 30 min; GST-TFs on glutathione beads, 16-mer random dsDNA library, 0.1% formaldehyde crosslink after washing; high values mean tight binding
# FLI1 = target: T1, FLI1 (Homo sapiens, UniProt Q01543 1-452); details: protein: recombinant; tags: N-terminal GST; dsDNA, one strand shown
# T1 sequence: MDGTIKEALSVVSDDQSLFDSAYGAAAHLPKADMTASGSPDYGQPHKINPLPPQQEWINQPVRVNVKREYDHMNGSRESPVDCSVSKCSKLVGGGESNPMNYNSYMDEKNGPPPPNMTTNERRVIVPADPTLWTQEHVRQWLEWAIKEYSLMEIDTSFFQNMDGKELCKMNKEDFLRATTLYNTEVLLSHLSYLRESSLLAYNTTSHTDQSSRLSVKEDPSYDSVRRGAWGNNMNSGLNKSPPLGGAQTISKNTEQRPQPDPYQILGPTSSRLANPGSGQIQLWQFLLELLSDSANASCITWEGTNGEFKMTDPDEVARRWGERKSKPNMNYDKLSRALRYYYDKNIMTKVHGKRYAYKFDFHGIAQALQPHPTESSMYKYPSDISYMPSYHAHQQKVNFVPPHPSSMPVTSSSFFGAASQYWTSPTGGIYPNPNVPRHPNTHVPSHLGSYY
# Procedure, shortened: (§1)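 Pools of DNA-barcoded human transcription factors, expressed in yeast as GST fusions on glutathione beads and combined with a tag-only sample, were incubated with 200 nmole of a 16-mer random double-stranded DNA library. Incubation took 30 min at room temperature in Tris/NaCl/DTT/glycerol buffer and was followed by washing, 0.1% formaldehyde crosslinking, proximity ligation (BsaI/T4 ligase, 1 h, 37 °C), PCR amplification and sequencing on an Illumina NextSeq500. Binding signal is the ratio of a hexamer's read frequency for a factor to its frequency for the tag-only sample.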
# ELK1 = target: T2, ELK1 (Homo sapiens, UniProt P19419 1-428); details: protein: recombinant; tags: N-terminal GST; dsDNA, one strand shown
# T2 sequence: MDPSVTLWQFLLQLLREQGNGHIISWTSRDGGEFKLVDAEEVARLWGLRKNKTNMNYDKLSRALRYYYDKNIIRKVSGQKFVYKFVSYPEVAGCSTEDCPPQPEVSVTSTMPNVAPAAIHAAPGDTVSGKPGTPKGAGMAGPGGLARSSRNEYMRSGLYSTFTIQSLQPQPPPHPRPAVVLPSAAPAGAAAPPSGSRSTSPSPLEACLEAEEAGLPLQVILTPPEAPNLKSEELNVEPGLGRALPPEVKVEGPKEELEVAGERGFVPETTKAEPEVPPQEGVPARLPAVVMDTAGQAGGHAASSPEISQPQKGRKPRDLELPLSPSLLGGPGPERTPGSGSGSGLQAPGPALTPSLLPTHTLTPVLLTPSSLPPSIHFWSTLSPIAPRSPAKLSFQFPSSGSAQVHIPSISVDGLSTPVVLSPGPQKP
# Procedure, shortened: as §1
# GABPA = target: T3, GABPA (Homo sapiens, UniProt Q06546 1-454); details: protein: recombinant; tags: N-terminal GST; dsDNA, one strand shown
# T3 sequence: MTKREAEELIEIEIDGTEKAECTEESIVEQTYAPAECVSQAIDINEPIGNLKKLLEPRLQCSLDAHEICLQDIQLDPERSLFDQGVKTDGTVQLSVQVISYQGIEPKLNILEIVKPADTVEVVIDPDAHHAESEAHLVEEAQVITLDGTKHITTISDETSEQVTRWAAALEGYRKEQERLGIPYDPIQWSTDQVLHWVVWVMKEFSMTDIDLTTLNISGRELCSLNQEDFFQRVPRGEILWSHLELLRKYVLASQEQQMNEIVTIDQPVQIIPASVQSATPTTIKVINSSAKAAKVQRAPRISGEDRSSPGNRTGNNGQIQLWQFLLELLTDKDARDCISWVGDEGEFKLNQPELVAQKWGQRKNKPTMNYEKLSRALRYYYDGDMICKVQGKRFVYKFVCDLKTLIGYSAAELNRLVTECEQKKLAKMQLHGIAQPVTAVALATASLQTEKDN
# Procedure, shortened: as §1
# ERG = target: T4, ERG (Homo sapiens, UniProt P11308 1-479); details: protein: recombinant; tags: N-terminal GST; dsDNA, one strand shown
# T4 sequence: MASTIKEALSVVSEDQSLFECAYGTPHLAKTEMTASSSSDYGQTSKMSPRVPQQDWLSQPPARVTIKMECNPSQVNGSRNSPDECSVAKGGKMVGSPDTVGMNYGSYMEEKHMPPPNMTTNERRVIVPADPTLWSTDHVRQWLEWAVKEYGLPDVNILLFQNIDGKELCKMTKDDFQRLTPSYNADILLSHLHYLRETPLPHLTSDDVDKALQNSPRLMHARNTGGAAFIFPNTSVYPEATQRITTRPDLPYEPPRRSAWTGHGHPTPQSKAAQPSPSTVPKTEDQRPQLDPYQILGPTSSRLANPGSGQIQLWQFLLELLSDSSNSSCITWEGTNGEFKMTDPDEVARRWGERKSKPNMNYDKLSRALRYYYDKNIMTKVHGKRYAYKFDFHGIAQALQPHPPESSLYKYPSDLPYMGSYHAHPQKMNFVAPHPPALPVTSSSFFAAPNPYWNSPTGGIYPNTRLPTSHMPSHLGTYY
# Procedure, shortened: as §1
# ELF1 = ELF1 (Homo sapiens, UniProt P32519 1-619); details: protein: recombinant; tags: N-terminal GST; dsDNA, one strand shown
# Procedure, shortened: as §1
# EHF = target: T5, EHF (Homo sapiens, UniProt Q9NZC4 1-300); details: protein: recombinant; tags: N-terminal GST; dsDNA, one strand shown
# T5 sequence: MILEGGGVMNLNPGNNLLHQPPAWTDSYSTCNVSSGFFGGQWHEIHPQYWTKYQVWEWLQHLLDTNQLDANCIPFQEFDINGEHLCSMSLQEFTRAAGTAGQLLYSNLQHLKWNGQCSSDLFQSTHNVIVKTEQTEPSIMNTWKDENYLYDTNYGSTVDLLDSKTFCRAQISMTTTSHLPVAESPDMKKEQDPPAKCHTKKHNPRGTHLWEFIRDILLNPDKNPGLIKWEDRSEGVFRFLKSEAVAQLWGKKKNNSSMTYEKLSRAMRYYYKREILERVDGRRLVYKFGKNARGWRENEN
# Procedure, shortened: as §1
# SPI1 = SPI1 (Homo sapiens, UniProt P17947 1-270); details: protein: recombinant; tags: N-terminal GST; dsDNA, one strand shown
# Procedure, shortened: as §1
# SPIB = SPIB (Homo sapiens, UniProt Q01892 1-262); details: protein: recombinant; tags: N-terminal GST; dsDNA, one strand shown
# Procedure, shortened: as §1
# ELK3 = target: T6, ELK3 (Homo sapiens, UniProt P41970 1-407); details: protein: recombinant; tags: N-terminal GST; dsDNA, one strand shown
# T6 sequence: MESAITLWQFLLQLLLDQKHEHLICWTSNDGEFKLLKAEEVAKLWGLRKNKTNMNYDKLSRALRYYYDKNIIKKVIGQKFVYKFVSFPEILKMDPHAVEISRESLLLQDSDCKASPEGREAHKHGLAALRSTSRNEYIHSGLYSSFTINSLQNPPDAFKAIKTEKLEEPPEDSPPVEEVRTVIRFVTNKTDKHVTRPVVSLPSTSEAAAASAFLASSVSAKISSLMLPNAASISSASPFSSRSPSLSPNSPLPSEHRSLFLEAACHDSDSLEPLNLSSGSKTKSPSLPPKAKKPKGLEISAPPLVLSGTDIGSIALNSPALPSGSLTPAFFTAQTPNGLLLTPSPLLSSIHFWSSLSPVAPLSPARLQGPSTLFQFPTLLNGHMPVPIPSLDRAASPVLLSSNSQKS
# Procedure, shortened: as §1
# FEV = target: T7, FEV (Homo sapiens, UniProt Q99581 1-238); details: protein: recombinant; tags: N-terminal GST; dsDNA, one strand shown
# T7 sequence: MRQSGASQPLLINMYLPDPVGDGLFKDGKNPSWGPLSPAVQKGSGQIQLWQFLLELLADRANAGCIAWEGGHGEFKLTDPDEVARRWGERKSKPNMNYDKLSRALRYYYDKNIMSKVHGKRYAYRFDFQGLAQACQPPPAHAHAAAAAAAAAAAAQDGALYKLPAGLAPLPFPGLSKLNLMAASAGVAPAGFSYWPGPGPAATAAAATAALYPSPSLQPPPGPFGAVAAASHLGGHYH
# Procedure, shortened: as §1
# ETV5 = ETV5 (Homo sapiens, UniProt P41161 1-510); details: protein: recombinant; tags: N-terminal GST; dsDNA, one strand shown
# Procedure, shortened: as §1
# HSF1 = HSF1 (Homo sapiens, UniProt Q00613 1-529); details: protein: recombinant; tags: N-terminal GST; chain copies: 3; dsDNA, one strand shown
# Procedure, shortened: as §1
# SPIC = target: T8, SPIC (Homo sapiens, UniProt Q8N5J4 1-248); details: protein: recombinant; tags: N-terminal GST; dsDNA, one strand shown
# T8 sequence: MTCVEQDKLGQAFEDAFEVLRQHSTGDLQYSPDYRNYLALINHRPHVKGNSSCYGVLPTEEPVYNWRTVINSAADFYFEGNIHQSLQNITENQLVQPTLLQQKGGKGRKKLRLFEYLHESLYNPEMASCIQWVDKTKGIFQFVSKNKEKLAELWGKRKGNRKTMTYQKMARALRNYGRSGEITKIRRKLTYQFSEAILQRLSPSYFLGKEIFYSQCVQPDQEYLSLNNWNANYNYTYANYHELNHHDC
# Procedure, shortened: as §1
# ELF4 = ELF4 (Homo sapiens, UniProt Q99607 1-663); details: protein: recombinant; tags: N-terminal GST; dsDNA, one strand shown
# Procedure, shortened: as §1
# ELK4 = target: T9, ELK4 (Homo sapiens, UniProt P28324-2 1-405); details: protein: recombinant; tags: N-terminal GST; dsDNA, one strand shown
# T9 sequence: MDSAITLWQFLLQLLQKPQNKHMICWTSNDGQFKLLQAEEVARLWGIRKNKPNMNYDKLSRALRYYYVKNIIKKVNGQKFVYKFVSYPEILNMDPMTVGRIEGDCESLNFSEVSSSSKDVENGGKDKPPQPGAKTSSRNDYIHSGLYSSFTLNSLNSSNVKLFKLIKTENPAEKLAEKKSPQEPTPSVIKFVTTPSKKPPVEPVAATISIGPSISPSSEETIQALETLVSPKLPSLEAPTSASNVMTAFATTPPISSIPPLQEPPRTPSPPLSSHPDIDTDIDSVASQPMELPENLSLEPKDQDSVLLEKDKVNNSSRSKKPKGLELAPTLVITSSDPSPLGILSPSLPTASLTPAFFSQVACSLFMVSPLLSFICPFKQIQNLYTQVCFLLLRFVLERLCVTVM
# Procedure, shortened: as §1
# ETV2 = target: T10, ETV2 (Homo sapiens, UniProt O00321 1-342); details: protein: recombinant; tags: N-terminal GST; dsDNA, one strand shown
# T10 sequence: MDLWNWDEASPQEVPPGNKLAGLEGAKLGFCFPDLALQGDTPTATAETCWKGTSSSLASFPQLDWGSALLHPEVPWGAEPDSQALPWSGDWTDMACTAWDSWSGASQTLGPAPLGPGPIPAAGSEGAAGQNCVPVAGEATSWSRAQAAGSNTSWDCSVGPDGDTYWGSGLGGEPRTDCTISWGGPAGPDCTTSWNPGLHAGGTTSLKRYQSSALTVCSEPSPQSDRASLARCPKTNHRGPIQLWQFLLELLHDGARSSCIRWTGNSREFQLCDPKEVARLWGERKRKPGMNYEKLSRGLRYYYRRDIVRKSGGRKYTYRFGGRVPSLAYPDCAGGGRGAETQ
# Procedure, shortened: as §1
# ELF3 = target: T11, ELF3 (Homo sapiens, UniProt P78545 1-371); details: protein: recombinant; tags: N-terminal GST; dsDNA, one strand shown
# T11 sequence: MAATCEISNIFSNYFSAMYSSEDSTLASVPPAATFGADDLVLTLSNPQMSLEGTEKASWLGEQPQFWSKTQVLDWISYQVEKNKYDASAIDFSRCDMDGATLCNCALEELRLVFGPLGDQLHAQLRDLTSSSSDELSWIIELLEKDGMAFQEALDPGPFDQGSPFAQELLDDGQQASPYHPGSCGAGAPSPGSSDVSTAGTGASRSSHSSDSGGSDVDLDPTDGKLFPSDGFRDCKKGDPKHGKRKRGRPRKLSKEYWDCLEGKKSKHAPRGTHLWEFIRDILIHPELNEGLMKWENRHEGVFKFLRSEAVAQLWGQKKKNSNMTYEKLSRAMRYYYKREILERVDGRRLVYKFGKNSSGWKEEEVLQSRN
# Procedure, shortened: as §1
# CRX = CRX (Homo sapiens, UniProt O43186 1-299); details: protein: recombinant; tags: N-terminal GST; dsDNA, one strand shown
# Procedure, shortened: as §1
# ETV1 = ETV1 (Homo sapiens, UniProt P50549 1-477); details: protein: recombinant; tags: N-terminal GST; dsDNA, one strand shown
# Procedure, shortened: as §1
# Sequence of CRX (O43186 whole entry): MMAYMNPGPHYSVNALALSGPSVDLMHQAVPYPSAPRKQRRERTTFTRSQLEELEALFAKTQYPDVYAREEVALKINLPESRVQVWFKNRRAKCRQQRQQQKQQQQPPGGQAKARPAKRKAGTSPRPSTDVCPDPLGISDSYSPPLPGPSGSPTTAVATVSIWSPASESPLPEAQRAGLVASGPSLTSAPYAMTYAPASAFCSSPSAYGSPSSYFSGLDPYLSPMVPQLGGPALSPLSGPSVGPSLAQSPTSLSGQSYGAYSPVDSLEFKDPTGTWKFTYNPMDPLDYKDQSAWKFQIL
# Sequence of HSF1 (Q00613 whole entry): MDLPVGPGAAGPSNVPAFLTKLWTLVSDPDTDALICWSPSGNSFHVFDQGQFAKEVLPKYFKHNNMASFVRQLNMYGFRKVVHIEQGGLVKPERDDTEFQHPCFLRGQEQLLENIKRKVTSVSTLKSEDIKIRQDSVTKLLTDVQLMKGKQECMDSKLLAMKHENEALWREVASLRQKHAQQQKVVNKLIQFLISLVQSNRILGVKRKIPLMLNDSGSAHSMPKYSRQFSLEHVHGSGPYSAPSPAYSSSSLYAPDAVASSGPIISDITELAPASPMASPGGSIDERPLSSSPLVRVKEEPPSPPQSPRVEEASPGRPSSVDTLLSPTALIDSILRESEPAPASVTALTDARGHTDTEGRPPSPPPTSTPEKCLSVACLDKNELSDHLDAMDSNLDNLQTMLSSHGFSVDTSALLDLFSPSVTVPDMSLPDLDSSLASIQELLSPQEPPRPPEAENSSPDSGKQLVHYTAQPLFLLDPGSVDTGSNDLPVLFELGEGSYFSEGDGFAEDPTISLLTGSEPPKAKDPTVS
# Sequence of ETV1 (P50549 whole entry): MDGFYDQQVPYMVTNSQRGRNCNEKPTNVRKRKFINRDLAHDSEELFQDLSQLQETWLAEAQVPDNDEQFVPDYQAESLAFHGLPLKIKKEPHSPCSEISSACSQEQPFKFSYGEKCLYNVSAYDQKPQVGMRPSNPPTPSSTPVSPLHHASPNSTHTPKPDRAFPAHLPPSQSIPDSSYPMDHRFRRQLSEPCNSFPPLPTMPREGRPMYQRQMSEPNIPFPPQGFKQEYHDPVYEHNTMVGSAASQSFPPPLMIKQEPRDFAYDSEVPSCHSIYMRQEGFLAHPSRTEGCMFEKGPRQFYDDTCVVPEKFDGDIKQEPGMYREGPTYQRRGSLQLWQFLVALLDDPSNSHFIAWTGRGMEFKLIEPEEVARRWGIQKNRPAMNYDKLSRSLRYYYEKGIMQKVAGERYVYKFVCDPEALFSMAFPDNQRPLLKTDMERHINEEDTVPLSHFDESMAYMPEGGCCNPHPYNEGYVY
# Sequence of ETV5 (P41161 whole entry): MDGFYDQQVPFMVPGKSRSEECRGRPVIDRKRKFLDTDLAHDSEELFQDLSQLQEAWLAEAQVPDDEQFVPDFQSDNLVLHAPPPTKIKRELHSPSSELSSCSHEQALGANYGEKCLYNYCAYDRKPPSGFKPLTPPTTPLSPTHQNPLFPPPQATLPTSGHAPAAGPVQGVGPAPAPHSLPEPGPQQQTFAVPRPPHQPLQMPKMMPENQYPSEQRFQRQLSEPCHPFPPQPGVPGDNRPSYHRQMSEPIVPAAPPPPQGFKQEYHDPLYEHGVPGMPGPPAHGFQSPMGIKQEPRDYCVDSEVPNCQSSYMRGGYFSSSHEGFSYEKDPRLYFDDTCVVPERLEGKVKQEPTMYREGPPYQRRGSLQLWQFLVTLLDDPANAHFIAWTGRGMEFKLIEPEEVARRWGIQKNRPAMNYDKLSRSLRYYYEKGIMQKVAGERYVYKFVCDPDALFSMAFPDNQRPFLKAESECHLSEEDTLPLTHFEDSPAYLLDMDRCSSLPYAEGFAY
# Sequence of ELF1 (P32519 whole entry): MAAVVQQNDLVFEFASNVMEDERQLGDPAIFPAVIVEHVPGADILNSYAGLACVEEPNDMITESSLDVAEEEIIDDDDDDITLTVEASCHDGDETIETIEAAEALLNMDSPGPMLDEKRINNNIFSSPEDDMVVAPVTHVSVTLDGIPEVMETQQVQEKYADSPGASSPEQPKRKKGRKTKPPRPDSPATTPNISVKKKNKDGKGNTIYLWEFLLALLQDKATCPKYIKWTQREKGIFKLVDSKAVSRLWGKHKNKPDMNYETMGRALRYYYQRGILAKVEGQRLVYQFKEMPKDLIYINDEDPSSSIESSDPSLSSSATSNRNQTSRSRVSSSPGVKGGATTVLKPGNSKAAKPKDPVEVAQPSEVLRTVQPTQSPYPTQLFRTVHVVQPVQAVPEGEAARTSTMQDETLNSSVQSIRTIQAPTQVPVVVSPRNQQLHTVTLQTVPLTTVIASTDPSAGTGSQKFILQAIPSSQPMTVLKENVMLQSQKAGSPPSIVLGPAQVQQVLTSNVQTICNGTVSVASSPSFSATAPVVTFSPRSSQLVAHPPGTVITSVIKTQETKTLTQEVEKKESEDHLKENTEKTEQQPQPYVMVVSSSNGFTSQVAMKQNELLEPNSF
# Sequence of SPIB (Q01892 whole entry): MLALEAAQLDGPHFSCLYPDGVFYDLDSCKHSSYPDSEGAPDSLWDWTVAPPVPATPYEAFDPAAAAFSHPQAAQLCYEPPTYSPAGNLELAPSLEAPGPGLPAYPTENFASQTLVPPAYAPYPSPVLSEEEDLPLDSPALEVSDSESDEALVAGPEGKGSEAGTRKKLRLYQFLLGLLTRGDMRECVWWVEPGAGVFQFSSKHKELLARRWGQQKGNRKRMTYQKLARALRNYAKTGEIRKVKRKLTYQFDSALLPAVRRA
# Sequence of ELF4 (Q99607 whole entry): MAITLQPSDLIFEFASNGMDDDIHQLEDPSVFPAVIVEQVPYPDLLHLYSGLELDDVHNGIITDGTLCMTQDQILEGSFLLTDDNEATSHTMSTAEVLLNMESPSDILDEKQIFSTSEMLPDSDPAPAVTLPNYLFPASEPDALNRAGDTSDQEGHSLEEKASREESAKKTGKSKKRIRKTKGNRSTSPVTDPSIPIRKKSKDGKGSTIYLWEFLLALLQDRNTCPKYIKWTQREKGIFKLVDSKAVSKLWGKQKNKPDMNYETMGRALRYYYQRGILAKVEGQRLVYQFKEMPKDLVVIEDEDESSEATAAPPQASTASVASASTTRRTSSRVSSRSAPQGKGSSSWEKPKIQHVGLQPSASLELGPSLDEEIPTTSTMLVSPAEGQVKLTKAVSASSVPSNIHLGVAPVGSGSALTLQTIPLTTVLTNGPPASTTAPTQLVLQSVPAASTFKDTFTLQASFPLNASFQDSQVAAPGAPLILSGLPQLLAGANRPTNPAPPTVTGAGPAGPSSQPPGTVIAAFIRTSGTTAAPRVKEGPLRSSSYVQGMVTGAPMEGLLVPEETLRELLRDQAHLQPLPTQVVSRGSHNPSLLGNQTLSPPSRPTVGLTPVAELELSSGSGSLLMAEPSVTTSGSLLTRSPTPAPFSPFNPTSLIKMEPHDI
sequence,measurement,setting,value
AAACTA,binding signal,FLI1,"1.17 fold enrichment (6-mer frequency, TF over GST control)"
same,binding signal,ELK1,"1.23 fold enrichment (6-mer frequency, TF over GST control)"
same,binding signal,GABPA,"1.23 fold enrichment (6-mer frequency, TF over GST control)"
same,binding signal,ERG,"1.23 fold enrichment (6-mer frequency, TF over GST control)"
same,binding signal,ELF1,"1.27 fold enrichment (6-mer frequency, TF over GST control)"
same,binding signal,EHF,"1.32 fold enrichment (6-mer frequency, TF over GST control)"
same,binding signal,SPI1,"1.22 fold enrichment (6-mer frequency, TF over GST control)"
same,binding signal,SPIB,"1.22 fold enrichment (6-mer frequency, TF over GST control)"
same,binding signal,ELK3,"1.34 fold enrichment (6-mer frequency, TF over GST control)"
same,binding signal,FEV,"1.29 fold enrichment (6-mer frequency, TF over GST control)"
same,binding signal,ETV5,"1.3 fold enrichment (6-mer frequency, TF over GST control)"
same,binding signal,HSF1,"1.31 fold enrichment (6-mer frequency, TF over GST control)"
same,binding signal,SPIC,"1.18 fold enrichment (6-mer frequency, TF over GST control)"
same,binding signal,ELF4,"1.33 fold enrichment (6-mer frequency, TF over GST control)"
same,binding signal,ELK4,"1.22 fold enrichment (6-mer frequency, TF over GST control)"
same,binding signal,ETV2,"1.29 fold enrichment (6-mer frequency, TF over GST control)"
same,binding signal,ELF3,"1.09 fold enrichment (6-mer frequency, TF over GST control)"
same,binding signal,CRX,"1.35 fold enrichment (6-mer frequency, TF over GST control)"
same,binding signal,ETV1,"1.36 fold enrichment (6-mer frequency, TF over GST control)"

# Source: paper PMC7862700, “An all-to-all approach to the identification of sequence-specific readers for epigenetic DNA modifications on cytosine”
